Measured values taken from PubChem BioAssay.
Calls of active or inactive are those of the source.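 How the source made its calls, unless noted: active means visual image review flags a hit and inhibition of aggregation exceeds 20%; inconclusive means visual hit but inhibition at or below 20%; inactive means no hit on visual image review.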

Columns and labels:
[1] = inhibitors of TNFa-induced NFkB p65 translocation, primary screen, imaging, HUVEC, MLSMR starter and 10KST1 sets (AID 438;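 active means inhibition above 20% together with a positive visual image hit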;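 further: compound added about 3h40 before a 20 min TNFalpha stimulation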;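 on inhibition: signal is the nuclear over cytoplasmic p65 intensity ratio per well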); details: HUVEC TNFa-induced p65 nuclear translocation; cell count: measured here: nuclei count (cytotoxicity indicator), at 2.08 µM unless noted; inhibition: at 2 µM, stronger effect = higher value unless noted
[2] = reduction of polyQ htt aggregates in cells – imaging, exon1htt(103Q)mCFP cells, high-content imaging, primary screen (AID 483); details: exon1htt(103Q)mCFP cell line, aggregate imaging, at 2 µM; inhibition of aggregation: stronger effect = higher value; nuclei count: measured here: cell count, toxicity;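 further: compound exposure lasted 3 days before fixation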;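 on nuclei count: percent of the per-plate median nuclei count of sample wells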
[3] = endothelial E-selectin expression blockers – imaging, HUVEC, immunofluorescence, MLSMR starter and 10KST1 sets, primary screen (AID 487;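 active means visually confirmed hit in the image check and inhibition above 20%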;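 on inhibition: signal is fraction of cell area covered by stained E-selectin grains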;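 on nuclei count: 100% = median nuclei count of all wells on the same plate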); details: HUVEC TNFalpha-induced E-selectin immunofluorescence imaging, at 2 µM; inhibition: stronger effect = higher value; nuclei count: measured here: cell number, toxicity
[4] = molecular target: Voltage-gated potassium channel subunit beta-2 (Rattus norvegicus) (UniProt P62483); assay: inhibitors of rat Kvbeta2 reductase activity – biochemical, NADPH fluorescence, primary screen (AID 622;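 active means fluorescence slope higher than the sample average by over 3 SD, cut at about -0.22 in these data, passing the limit was not always enough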;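 further: slope of raw intensity against log time taken from 70 to 1610 s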); details: recombinant KvBeta, 4-cyanobenzaldehyde reduction, at 10 µM, stronger effect = higher value
Voltage-gated potassium channel subunit beta-2 (Rattus norvegicus), sequence (P62483 whole entry, looked up): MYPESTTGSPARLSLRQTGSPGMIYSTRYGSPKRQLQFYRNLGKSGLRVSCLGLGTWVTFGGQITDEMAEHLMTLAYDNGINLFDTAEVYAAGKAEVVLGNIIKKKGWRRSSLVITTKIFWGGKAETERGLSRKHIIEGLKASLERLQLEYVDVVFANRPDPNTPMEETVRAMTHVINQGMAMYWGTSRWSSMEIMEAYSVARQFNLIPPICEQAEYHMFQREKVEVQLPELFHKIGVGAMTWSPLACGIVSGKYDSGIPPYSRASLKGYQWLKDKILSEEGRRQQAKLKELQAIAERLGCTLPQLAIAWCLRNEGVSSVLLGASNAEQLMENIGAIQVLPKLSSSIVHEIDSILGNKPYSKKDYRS

[5] = molecular target: Voltage-gated potassium channel subunit beta-2 (Rattus norvegicus) (UniProt P62483); assay: enhancers of rat Kvbeta2 NADPH turnover – biochemical, NADPH fluorescence, primary screen (AID 623;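 active means NADPH fluorescence slope more negative than the mean of all samples by about 3 SD, 99.7% confidence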;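 further: fluorescence intensity change per second fitted from 20 to 320 s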); details: Recombinant KvBeta, NADPH fluorescence decrease slope, 10 min; at 10 µM; stronger effect = lower value
[6] = molecular target: Muscarinic acetylcholine receptor M4 (Homo sapiens) (UniProt P08173); assay: M4-linked GIRK flux change, two-sided – cell-based, HEK293 M4/GIRK, thallium flux, BTC-AM, M4 allosteric agonist project, primary screen (AID 625;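 active means fluorescence slope after compound addition differing from the mean of all tested samples at 99.7% confidence, mostly higher but some lower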;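 further: thallium influx through GIRK channels coupled to M4 in HEK293 cells with BTC-AM dye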); details: at 10 µM, actives lie on both sides
Muscarinic acetylcholine receptor M4 (Homo sapiens), sequence (P08173 whole entry, looked up): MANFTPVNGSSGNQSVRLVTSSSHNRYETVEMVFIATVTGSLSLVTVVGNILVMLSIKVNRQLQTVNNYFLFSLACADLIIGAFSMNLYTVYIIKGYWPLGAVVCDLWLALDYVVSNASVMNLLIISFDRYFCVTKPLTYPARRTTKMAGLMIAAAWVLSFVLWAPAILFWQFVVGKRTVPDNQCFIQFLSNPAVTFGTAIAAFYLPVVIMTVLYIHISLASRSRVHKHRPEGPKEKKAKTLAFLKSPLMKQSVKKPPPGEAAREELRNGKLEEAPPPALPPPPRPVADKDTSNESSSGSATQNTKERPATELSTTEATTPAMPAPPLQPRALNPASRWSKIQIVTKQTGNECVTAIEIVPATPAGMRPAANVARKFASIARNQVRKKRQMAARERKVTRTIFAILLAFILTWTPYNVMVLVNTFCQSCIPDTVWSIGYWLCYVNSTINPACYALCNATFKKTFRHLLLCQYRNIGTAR

[7] = blockers of RIG-like receptor reporter activation – cell-based, Sendai virus stimulus, luciferase, 10K MLSCN set, TLR/RLR signaling modifier project, primary screen (AID 602276;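 active means inhibition at or above 50% at 10 µM; inactive means inhibition below 50%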;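 further: firefly luciferase from ISG56 promoter only with Renilla not read in this screen; 0% = Sendai virus plus DMSO and 100% = medium plus DMSO without virus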); details: HEK293 RL24 IRF3 luciferase reporter, at 10 µM, stronger effect = higher value
[8] = TLR3 IRF3 reporter activation blockers – cell-based, poly I:C stimulus, luciferase, 10K MLSCN set, primary screen (AID 602277;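 active means inhibition of the reporter signal at or above 50%; inactive means inhibition below 50%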); details: HEK293-TLR3 RL24 IRF3 luciferase reporter, at 10 µM, stronger effect = higher value
[9] = molecular target: Alpha-2C adrenergic receptor (Homo sapiens) (UniProt P18825); assay: compounds altering alpha2C-coupled GIRK flux – cell-based, HEK293 alpha2C/GIRK1/2, thallium flux, primary screen (AID 624;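 active means fluorescence slope after compound addition differing from the mean of all screened samples at 99.7% confidence, in either direction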;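 further: slope of fluorescence ratio to pre-addition baseline per second over 15 to 24 s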); details: thallium flux BTC fluorescence, at 10 µM, actives lie on both sides
Alpha-2C adrenergic receptor (Homo sapiens), sequence (P18825 whole entry, looked up): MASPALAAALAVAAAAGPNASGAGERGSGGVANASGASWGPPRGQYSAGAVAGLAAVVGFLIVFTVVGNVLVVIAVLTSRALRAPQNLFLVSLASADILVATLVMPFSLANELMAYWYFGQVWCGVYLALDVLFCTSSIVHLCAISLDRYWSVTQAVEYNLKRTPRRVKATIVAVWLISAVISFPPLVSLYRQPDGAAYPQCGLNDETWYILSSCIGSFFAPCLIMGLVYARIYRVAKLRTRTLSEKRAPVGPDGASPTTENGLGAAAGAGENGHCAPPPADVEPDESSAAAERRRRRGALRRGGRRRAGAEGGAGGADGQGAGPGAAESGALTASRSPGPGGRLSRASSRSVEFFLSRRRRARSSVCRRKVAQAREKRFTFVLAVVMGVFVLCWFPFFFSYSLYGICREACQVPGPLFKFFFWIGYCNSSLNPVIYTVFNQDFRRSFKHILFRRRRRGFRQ

[10] = inhibitors of larval lipid processing in zebrafish, primary screen, whole organism, PED6 fluorescence, gall bladder and intestine (AID 686;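 active means a full or partial loss of lipid-probe fluorescence in the fish gall bladder, intestine or both, judged by eye; inactive means no fluorescence loss, or compound toxic to the fish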;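 further: larvae 5 to 7 days old with five fish per well; signal comes from phospholipase A2 cleavage of quenched PED6 carried via bile; overnight exposure to compound and PED6 before scoring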); details: Zebrafish larvae PED6 lipid processing, fluorescence scoring
[11] = loss of swimming-algae plug formation – whole organism, Chlamydomonas reinhardtii, WT vs cilia-less mutant, absorbance, 96-well, primary screen (AID 463189;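 active means inhibition at or above 50% relative to wild type and mutant plate controls; inactive means inhibition below 50%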;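 further: 0% = wild type cc124 cells in DMSO and 100% = ciliumless bld1 mutant cells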); details: Chlamydomonas reinhardtii gravitaxis, OD600 absorbance, 2 days; at 10 µM; stronger effect = higher value

SMILES	cell count [1]	inhibition [1]	inhibition of aggregation [2]	nuclei count [2]	inhibition [3]	nuclei count [3]	fluorescence slope [4]	NADPH fluorescence slope [5]	fluorescence slope [6]	inhibition [7]	inhibition [8]	slope [9]	outcome [10]	inhibition [11]
CC(=O)N1CC(=O)Nc2ccc(Cl)cc2C1c1ccc(F)cc1 (stereo not given)	416	20.8% (inactive)	-6.1% (inactive)	103%	-45.1% (inactive)	105%	-0.569 (inactive)	-1.5e-05 (inactive)	0.00574 (inactive)	-2.3% (inactive)	-0.788% (inactive)	–	–	–
Cc1[nH]c2c(Cl)cccc2c1CCN	517	3.9% (inactive)	1.5% (inactive)	86.5%	-19.9% (inactive)	110%	-0.427 (inactive)	-1.2e-05 (inactive)	0.0063 (inactive)	13% (inactive)	18.6% (inactive)	–	–	–
CCCCOc1ccc(CN2CCN(CCO)CC2)cc1	644	2.9% (inactive)	-4.6% (inactive)	115%	-3.3% (inactive)	96.5%	-0.43 (inactive)	-0.00013 (inactive)	–	5.26% (inactive)	10.1% (inactive)	0.00523 (inactive)	–	–
O=C(O)c1nonc1-c1nonc1C(=O)O	195	-1.9% (inactive)	14.6% (inactive)	99.5%	-27.8% (inactive)	104%	-0.641 (inactive)	-1.4e-05 (inactive)	0.00379 (inactive)	17.8% (inactive)	15.2% (inactive)	–	–	–
O=C(NCc1ccccn1)c1ccccc1Cl	627	-0.6% (inactive)	2.9% (inactive)	111%	-26.1% (inactive)	92.5%	-0.532 (inactive)	-5.9e-05 (inactive)	–	10.8% (inactive)	10.8% (inactive)	0.00536 (inactive)	–	–
COC(=O)c1c(C)n(Cc2ccc3c(c2)OCO3)c2ccc(O)cc12	598	2.2% (inactive)	-6.7% (inactive)	109%	30.8% (inactive)	90.3%	-0.528 (inactive)	-1.6e-05 (inactive)	0.0049 (inactive)	-0.687% (inactive)	-6.04% (inactive)	–	–	–
CCOC(=O)C1CCCCC12C(C#N)=C(N)Oc1n[nH]c(C)c12 (stereo not given)	733	-5.8% (inactive)	-12% (inactive)	104%	-6.6% (inactive)	110%	-0.637 (inactive)	1.2e-05 (inactive)	0.00575 (inactive)	17.2% (inactive)	21.9% (inactive)	–	–	–
OC(CNC1CCCCC1)c1ccccc1 (stereo not given)	317	-2.5% (inactive)	17.9% (inactive)	107%	-91.2% (inactive)	105%	-0.399 (inactive)	-4.1e-05 (inactive)	–	10.6% (inactive)	22.6% (inactive)	0.00434 (inactive)	inactive	–
CC(O)C(C)OC(=O)[C@@H]1C[C@@H]2c3cccc4c3c(cn4C(C)C)C[C@H]2N(C)C1 (stereo not given in full)	–	–	–	–	–	–	–	–	–	–	–	–	–	33.8% (inactive)
COC(=O)c1ccccc1-n1c(C)nc2ccccc2c1=O	328	-4.4% (inactive)	-24.8% (inactive)	103%	-140% (inactive)	115%	-0.605 (inactive)	4.4e-06 (inactive)	0.00587 (inactive)	-2.94% (inactive)	-2.38% (inactive)	–	–	–
O=c1[nH]c(=O)n(Cc2ccccc2)c(O)c1C=NCCCO	414	-6.5% (inactive)	24.4% (inactive)	90.8%	-59% (inactive)	128%	-0.52 (inactive)	-3e-05 (inactive)	0.00467 (inactive)	16.7% (inactive)	16.9% (inactive)	–	–	–
CC(C)OC(=O)c1c(N)n(CC2CCCO2)c2nc3ccccc3nc12 (stereo not given)	470	-5.1% (inactive)	23.6% (inactive)	104%	-26.3% (inactive)	191%	-0.0217 (active)	1.4e-05 (inactive)	0.00718 (inactive)	9.43% (inactive)	13.4% (inactive)	–	–	–
N#Cc1ccccc1Cn1cc(C(=O)c2ccco2)c2ccccc21	353	6% (inactive)	23.1% (inactive)	76.5%	-3.7% (inactive)	80.5%	-0.254 (inactive)	-2.3e-05 (inactive)	0.00586 (inactive)	16.6% (inactive)	15.1% (inactive)	–	–	–
Cc1cc(NC(=O)COC(=O)c2c(C)nn(Cc3ccccc3)c2Cl)no1	346	7.3% (inactive)	-4.8% (inactive)	90.6%	-68.8% (inactive)	109%	-0.377 (inactive)	-0.000127 (inactive)	0.00868 (inactive)	3.25% (inactive)	12.9% (inactive)	–	–	–
